From paper PMC4336329 (PLoS ONE, 2015)
Out of some 310,000 compounds screened, about 14,000 (4.5%) showed an effect of 50% or more. The effect is printed as a negative number. Many of the other results were omitted from the sample, so strong results are more common in it than they were.

Molecular target: human ether-à-go-go-related gene (hERG) potassium channel (human, UniProt Q12809)
Test: primary screen, population patch clamp on CHO cells stably expressing hERG; higher = less effect of the substance
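Further: peak tail current of the secondary pulse compared with the same well before compound.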

Sequence of human ether-à-go-go-related gene (hERG) potassium channel (Q12809 whole entry, looked up): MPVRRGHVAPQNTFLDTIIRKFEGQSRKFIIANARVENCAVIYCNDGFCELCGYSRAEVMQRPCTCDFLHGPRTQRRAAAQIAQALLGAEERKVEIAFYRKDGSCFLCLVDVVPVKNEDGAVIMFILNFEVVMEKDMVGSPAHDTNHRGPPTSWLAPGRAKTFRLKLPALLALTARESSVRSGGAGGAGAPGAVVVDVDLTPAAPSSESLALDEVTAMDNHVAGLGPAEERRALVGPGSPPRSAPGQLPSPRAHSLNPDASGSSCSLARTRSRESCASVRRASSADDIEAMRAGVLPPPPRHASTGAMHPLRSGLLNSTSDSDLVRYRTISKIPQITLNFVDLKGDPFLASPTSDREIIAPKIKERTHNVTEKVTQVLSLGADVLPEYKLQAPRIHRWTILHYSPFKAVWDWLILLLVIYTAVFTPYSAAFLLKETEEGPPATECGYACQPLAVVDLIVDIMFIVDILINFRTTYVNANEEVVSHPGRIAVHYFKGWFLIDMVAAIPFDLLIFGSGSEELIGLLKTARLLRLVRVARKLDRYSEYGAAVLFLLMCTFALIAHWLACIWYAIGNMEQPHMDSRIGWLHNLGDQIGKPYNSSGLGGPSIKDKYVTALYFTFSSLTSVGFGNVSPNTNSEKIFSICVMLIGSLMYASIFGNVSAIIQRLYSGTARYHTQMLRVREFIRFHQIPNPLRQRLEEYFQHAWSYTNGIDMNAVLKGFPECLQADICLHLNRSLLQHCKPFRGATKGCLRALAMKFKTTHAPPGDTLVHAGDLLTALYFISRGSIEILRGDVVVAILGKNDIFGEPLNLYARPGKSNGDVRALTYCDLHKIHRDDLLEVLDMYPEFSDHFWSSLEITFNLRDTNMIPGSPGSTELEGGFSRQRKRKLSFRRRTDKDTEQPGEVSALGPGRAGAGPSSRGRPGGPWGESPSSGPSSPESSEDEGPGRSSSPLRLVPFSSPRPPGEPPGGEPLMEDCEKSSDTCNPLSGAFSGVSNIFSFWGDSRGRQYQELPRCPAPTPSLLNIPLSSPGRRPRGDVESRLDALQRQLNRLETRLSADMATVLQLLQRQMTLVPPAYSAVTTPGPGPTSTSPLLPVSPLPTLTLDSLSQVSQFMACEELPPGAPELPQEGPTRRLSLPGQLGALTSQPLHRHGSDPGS

SMILES	hERG current change (%, negative = inhibition) at 10uM [%]
CCNCCOC(c1ccccc1)c1ccccc1.Cl	-31.8
COc1cccc(C(=O)OCCN2C(=O)c3ccccc3C2=O)c1OC	4.5
CCCCNc1ccc(S(=O)(=O)c2cccc([N+](=O)[O-])c2)cc1[N+](=O)[O-]	-22.2
CCN(c1ccccc1)S(=O)(=O)c1ccc2ccccc2c1	-3.29
Cc1cccc(NC(=S)N(CCN(C)C)Cc2cccs2)c1	-25.8
Cc1ccc(-n2nnnc2SCC(=O)NC2CCCc3ccccc32)c(C)c1 (stereo not shown)	-7.69
CCN(CC)S(=O)(=O)c1ccc(N2CCOCC2)c(NC(=O)Cc2cccc3ccccc23)c1	-1.03
Cl.OCCNCCNCc1ccccc1OCc1ccccc1	8.83
Cc1ccc(S(=O)(=O)N2CCC(=O)N(C(COCc3ccc(Cl)cc3)C(C)C)CC2)cc1 (stereo not shown)	-51.7
CCOC(=O)c1c(CN2CCOCC2)oc2ccc(OC(C)=O)cc12	13.9
COc1ccccc1CNC(=O)COC(=O)Cc1cccc(F)c1	1.78
Cc1cc(C)n2c(Br)c(CSc3nc4ccccc4s3)nc2n1	-76.7
CCOC(=O)N1CCN(C(=O)CN(Cc2ccc(Cl)cc2)S(C)(=O)=O)CC1	-15.5
COCCSc1ccccc1C(=O)Nc1ccc2c(c1)OCCO2	5.7
O=c1c(Cc2c(F)cccc2Cl)c(O)ccn1C1CC1	-11.7
Cc1ccccc1C(N)c1ccncc1.Cl (stereo not shown)	2.52
N#Cc1ccc(Oc2ccc(/C=N/O)cn2)cc1	-73.7
CC(=O)N1CCN(Cc2nc3cc(NC(=O)c4cccs4)ccc3n2C)CC1	13.8
O=C(N/C(=C\c1cccnc1)c1nc2ccccc2[nH]1)c1cccc(Br)c1	-54.9
O=C(CSc1nc(=O)n(CCCN2CCOCC2)c2c1CCC2)Nc1ccc(F)cc1F	-41.8

SMILES	hERG current change (%, negative = inhibition) at 10uM [%]
COc1ccccc1C(=O)NC(CCSC)C(=O)NNC(=O)C(C)Oc1ccccc1F (stereo not shown)	0.592
COc1ccc(C(N)=O)cc1NC(=O)c1cccc(F)c1	18.9
COc1ccc(NC(=S)N2CCC(C(=O)c3ccc(C)cc3)CC2)c(OC)c1	24.7
Cn1ccnc1SCCNC(=O)CCc1nnc(CCc2ccccc2)o1	-10.2
CC(=O)c1ccc(N2CCN(C(=O)CCc3ccccc3)CC2)cc1	-54.1
O=C(O)CCC1=C2c3ccccc3CCN2C(=O)CC1	9.77
NS(=O)(=O)c1cccnc1Nc1cccc(Cl)c1	11.8
Cc1[nH]nc(Nc2ccc(O)cc2)c1[N+](=O)[O-]	23.6
CCc1ncc(CN2CCCC(C(=O)Nc3cccc(-c4cccc(C)c4)c3)C2)cn1 (stereo not shown)	-48.8
Cc1ccc(C(=O)N2CCC(C(=O)NCc3ccco3)CC2)cc1	-11.3
COc1ccc(NC(=O)C2CCN(S(=O)(=O)c3ccc4[nH]c(=O)oc4c3)CC2)c(OC)c1	3.47
COc1ccc(NS(=O)(=O)c2cccc(C(=O)NNC(=O)CNC(=O)c3ccco3)c2)cc1	12.8
COc1ccc(C(=O)Nc2nnc(S(=O)(=O)N3CCOCC3)s2)cc1	-3.02
CCOC(=O)Cc1csc(NC(=O)c2cc(=O)c3ccccc3o2)n1	-12.3
O=C(CN1CCN(c2ccc([N+](=O)[O-])cc2Cl)CC1)N1CCOCC1	-45.2
Cn1nc(C(=O)N2CCCC2)c2ccccc2c1=O	23
Cc1cccc(-n2ccnc2CN2CCN(C(C)C)C(CCO)C2)c1 (stereo not shown)	-12.3
COc1ccccc1CCC(=O)Nc1ncc(C)s1	16.3
O=c1oc2ccccc2c(N2CCCCC2)c1CN1CCCC1	-54.4
O=C(NCCCn1ccnc1)/C(=C/c1ccco1)NC(=O)c1cccs1	-53.2

SMILES	hERG current change (%, negative = inhibition) at 10uM [%]
CCCCNc1nc2ccccc2n1CC(=O)Nc1ccc2c(c1)OCCO2	-10.2
Cc1ccc(OCCN2CCN(C(=O)CCC(=O)Nc3nnc(C)s3)CC2)cc1	-7.69
COc1ccccc1C(=O)Nc1cccc(NC(=O)c2ccccc2OC)n1	8.14
Cc1cc(C(=O)N/N=C/c2cccc([N+](=O)[O-])c2)c(C)n1-c1ccccc1	8.8
COc1ccc(S(=O)(=O)Nc2ccccc2C(=O)N2CCOCC2)cc1C	-0.937
CC1(C)C(=O)C=C[C@]2(C)[C@H]3CC[C@@]4(C)[C@H](c5ccoc5)OC(=O)[C@H]5O[C@]54[C@]3(C)[C@H](O)C[C@@H]12	8.63
CN1CCN(CCOC2c3ccccc3CSc3ccc(Cl)cc32)CC1.O=C(O)/C=C\C(=O)O (stereo not shown)	-57.2
CCN1CCN(c2ccc(NC(=O)c3cccc(F)c3)cc2Cl)CC1	-75.2
O=C(NCCCN1CCCC1=O)NC1CCCCC1	10.9
Br.N=C1c2ccccc2CN1NC(=O)COc1ccc(Cl)cc1	-50.4
Cc1cccn2c(=O)c(/C=C(\C#N)S(=O)(=O)c3ccccc3)c(N3CCC(C(N)=O)CC3)nc12	-75.4
Cc1ccc(-c2nn(C)c(=O)c3ccccc23)cc1S(=O)(=O)NCCN(C)C	4.35
O=C(Cn1c(=O)n(Cc2ccco2)c(=O)c2c3c(sc21)CCCCC3)Nc1ccccc1	6.54
Cc1ccc2cc(C#N)c(N3CCN(C(=O)c4ccccc4)CC3)nc2c1	-67.1
CCOc1ccc(C2CC(c3cccc(OC)c3OC)n3nnnc3N2)cc1Cl (stereo not shown)	-19.2
FC(F)(F)c1ccccc1NC(=S)NN=C1CCCCCC1	23.5
CC(=O)Nc1ccc(C(=O)OCCC(C)C)cc1	-17.4
Cn1cnc([N+](=O)[O-])c1SCC(O)CCl (stereo not shown)	15.9
